Among all 410,000 compounds or so, about 3,100 (0.76%) were called active. A call without a number means that no potency is given here. The sample holds actives, similar compounds and a random draw of the others, so the mix is not that of the screen. Calls come from the whole dose curve; as a rule, active = well fitted cell-killing curve with a large enough effect; inactive = no such curve, though single readings can be large or run the other way.
Potency is the fitted concentration of half-maximal effect.

This assay in a line: qHTS for Inhibitors of TGF-b: Cytotox Counterscreen. The settings on record: HepG2 CAGA-GFP viability, ATP luminescence, 18 h; series mostly up to 46.1 µM. The source says:
TGF-b is a main component in the TGF-b signaling pathway which plays diverse roles in cellular and development pathways. TGF-b is mediated by transcription factors called "Smads". Although the Smad-dependent pathway is the primary canonical TGF-b signaling mode, TGF-b1 can also activate alternative signaling pathways, including those involving MAPK (ERK, JNK and p38). This interaction may mediate or enhance Smad-dependent responses, or can exert Smad-independent effects. The complexity of this signaling cascade allows the TGF-b superfamily to perform unique, overlapping or redundant functions. We believe that targeting the TGF-beta pathway at the Smad-transcription factor level may eliminate the consequences of disrupting the entire pathway and offer specificity without affecting other signaling pathways. Smad3 is the primary transducer of TGF-b's signals and Smad3 regulates many functions attributed to TGF-b signaling. We hypothesize that Smad3 inhibitors will selectively eliminate Smad3-specific TGF-beta signals without undesired off-target effects. We aim to identify Smad3-small molecule antagonists using a quantitative high throughput screening (qHTS) approach.
A high-throughput assay was developed to screen the NIH Molecular Libraries Small Molecule Repository (MLSMR). This is a cell based assay, where TGF-b is tagged with GFP. This is a counterscreen that evaluates the cytotoxicity of the compounds that were screened in the primary cell-based screen (AID 588855).
MH087449NIH Chemical Genomics Center [NCGC]
NIH Molecular Libraries Probe Centers Network [MLPCN]
Assay Submitter (PI): Sushil Rane, National Institute of […]
Suspensions of trypsinized HEPG2 CAGA-GFP cells were dispensed into white, tissue culture-treated, solid 1536-well plates at 5uL/well (1000 cells/well final concentration) in DMEM medium supplemented with 1% FBS. Plates were incubated at 37 degrees C for 2 hours, after which 23 nL of compounds or DMSO were delivered to each well using a pin tool. One uL of recombinant TGF-beta in DMEM (1% FBS) was then dispensed (500 pg/mL final concentration), and plates were incubated at 37 degrees C for 18 hours. Two uL of CellTiter Glo (Promega), a luminescence-based viability reagent, was dispensed, followed by a 10 minute room temperature incubation. The plates were then measured on a PerkinElmer ViewLux plate reader for luminescence (clear filter) using a 5 second exposure. The %Activity was determined from the corrected luminescence values. Wells containing media only (no cells) were used to normalize %Activity of identified toxic compounds; media-only wells corresponded to 100%Activity (complete cell-killing), while DMSO-dosed cell controls were used to normalize 0%Activity (no toxicity).
Concentration-response curves were fitted to the signals arising from the resulting luminescence. The concentration-effect curves were then classified based on curve quality (r2), response magnitude and degree of measured activity, and compounds were subsequently categorized based on their curve class.
On the technique in general: Quantitative high-throughput screening tests each substance at several concentrations.
`COc1cc(Cn2c(N)c(C(=O)NCc3ccco3)c3nc4ccccc4nc32)cc(OC)c1OC`: the Potency is 17.8 µM (active).

For `COc1ccccc1CNC(=O)Cn1c(=O)oc2cc(Cl)ccc21`, the Potency entry was “inactive”.

As for `O=c1[nH]c(=S)[nH]c(O)c1/C=C1\C=Nc2ccccc21`, the Potency result was “inactive”.

Turning to `CC(C)OP(=O)(OC(C)C)C(Nc1ccccc1)c1cccc([N+](=O)[O-])c1` (centres undefined), the Potency result was “inactive”.

In the case of `Cc1ncoc1C(=O)NCC1=C(c2cccc3ccccc23)C[C@@H]2CC[C@H]1N2Cc1ccco1`, the Potency entry is “inactive”.

Regarding `CCCCOP(=O)(c1ccc(N(C)C)cc1)C(O)c1cc(OC)ccc1OC` (centres undefined), the Potency result was “inactive”.

With `N#Cc1c(Cl)c(Cl)c(Cl)c(C#N)c1Cl`, the Potency was 0.316 µM (active).

`COc1ccc2c(c1O)-c1cccc3c1[C@@H](C2)N(C)CC3`: the Potency result was “inactive”.

Regarding `CC(C)(C)c1ccc(CN2C(=O)CN=C(c3ccccc3)c3ccccc32)cc1`, the Potency is 12.6 µM (active).

As to `CC(C)COC(=O)n1c(=O)oc2ccc(S(=O)(=O)N3CCCCC3)cc21`, the Potency result was “inactive”.

In the case of `COc1ccccc1CNC(=O)C(Cc1ccccc1)NS(=O)(=O)c1ccc2c(c1)oc(=O)n2C` (centres undefined), the Potency entry is “inactive”.

Turning to `Cn1c(=O)oc2cc(S(=O)(=O)N3CCC(C(=O)Nc4ccc(OC(F)(F)F)cc4)CC3)ccc21`, the Potency entry is “inactive”.

As to `COc1c(O)ccc2c1-c1c3c(cc4c1C(C2)N(C)CC4)OCO3` (centres undefined), the Potency entry was “inactive”.

For `COc1ccc2cc1Oc1ccc(cc1)C[C@H]1c3cc(c(OC)cc3CCN1C)Oc1c(O)c(OC)cc3c1[C@H](C2)N(C)CC3`, the Potency is 7.94 µM (active).

For the compound `CCOC(=O)c1ccc(NC(=O)CCn2c(=O)oc3ccccc32)cc1`, the Potency entry is “inactive”.

Take `Cc1ccc(C(O)P(=O)(OC(C)C)c2ccc(N(C)C)cc2)cc1` (centres undefined): the Potency entry was “inactive”.

Turning to `Brc1cc(Br)c(Oc2cc(Br)c(Br)cc2Br)cc1Br`, the Potency result was “inactive”.

For the compound `COc1cc([C@@H]2c3cc4c(cc3[C@H](OC(C)=O)[C@H]3COC(=O)[C@H]23)OCO4)cc(OC)c1OC`, the Potency result was “inactive”.

As for `ClCCN(CCCl)c1ccc(C=Nc2ccc(/C=C/c3ccnc4ccccc34)cc2)cc1`, the Potency entry is “inactive”.

As to `O=C1NC(=O)N(Cc2ccco2)C(=O)/C1=C\c1ccc(-c2ccc(F)cc2)o1`, the Potency was 12.6 µM (active).

In the case of `CN(C)CC1Oc2ccccc2OC1(O)c1ccccc1` (centres undefined), the Potency is 3.98 µM (active).

Regarding `O=C1CC(=O)N(Cc2ccccc2)C(=O)N1CCCCCCN1C(=O)CC(=O)N(Cc2ccccc2)C1=O`, the Potency entry is “inactive”.

With `CCOP(=O)(OCC)C(Cc1ccccc1)N=C(c1ccccc1)c1ccccc1` (centres undefined), the Potency result is “inactive”.

For the compound `COC(=O)C1=C(c2ccccc2)C[C@@H]2CC[C@H]1N2C(=O)NCc1ccco1`, the Potency result is “inactive”.

Turning to `CO[C@H]1[C@@H](O)[C@@H](C)O[C@H](O[C@H]2[C@H](Oc3cccc4c(O)c5c(=O)oc6ccc(C)c7c(=O)oc(c34)c5c67)O[C@H](C)[C@H](O)[C@@H]2O)[C@@H]1O`, the Potency entry is “inactive”.

`CCN(CC)C(=O)Oc1ccc(OC(=O)N(CC)CC)cc1`: the Potency result was “inactive”.

Consider `Cc1ccc2c(c1)C1C[N+](C)(CC(=O)c3ccccc3)CCC1N2C(=O)c1ccccc1Cl` (centres undefined), for which the Potency result is “inactive”.

In the case of `COc1ccc(CCNC(=O)CCn2c(=O)oc3ccccc32)cc1OC`, the Potency entry is “inactive”.

For the compound `CCOC(=O)C(NS(=O)(=O)c1ccc(C)cc1)(C(F)(F)F)P(=O)(OCC(C)C)OCC(C)C` (centres undefined), the Potency entry was “inactive”.

The values above are taken from PubChem BioAssay AID588856 (National Center for Advancing Translational Sciences (NCATS), 2011).
